Molecules are shown by their SMILES. About 70 (0.4%) of roughly 16,000 compounds were called active. What follows is part of a selection rich in actives, with near analogues and random picks from the rest. A number with no mark means an inactive call. No stated cut-off is given here; in the data, active means inhibition above about 50%; inactive means the rest.

Kappa-type opioid receptor (Homo sapiens), sequence (P41145 whole entry, looked up): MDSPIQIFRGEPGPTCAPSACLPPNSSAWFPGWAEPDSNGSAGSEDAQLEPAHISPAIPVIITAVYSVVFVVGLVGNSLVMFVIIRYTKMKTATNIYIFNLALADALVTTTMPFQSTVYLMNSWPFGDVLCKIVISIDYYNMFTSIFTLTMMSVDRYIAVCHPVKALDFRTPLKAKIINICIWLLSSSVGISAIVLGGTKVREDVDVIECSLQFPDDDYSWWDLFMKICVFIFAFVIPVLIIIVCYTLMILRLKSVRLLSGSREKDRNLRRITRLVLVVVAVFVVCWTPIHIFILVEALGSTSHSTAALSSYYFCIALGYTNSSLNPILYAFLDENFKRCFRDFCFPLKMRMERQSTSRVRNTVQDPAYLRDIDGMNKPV

This assay addresses Kappa-type opioid receptor (Homo sapiens) (UniProt P41145). As to the kind of experiment: antagonists of human kappa opioid receptor OPRK1, Maybridge library (AID 652031). As to conditions: OPRK1 cells, antagonist mode, fluorescence readout; at 9 µM; hits give high values.
`O=[N+]([O-])c1ccc(CSc2nc3cc(Cl)c(F)cc3[nH]2)cc1`: the inhibition was -10.8%.
For `Cc1oc(-c2ccc(Cl)cc2)cc1C(=O)O/N=C(\N)Cc1nc2cccnc2n1C1CC1` the value was -10.9%; for `O=C1NC(=O)c2cc([N+](=O)[O-])c(Sc3c(Cl)cccc3Cl)cc21`, 4.3%; for `Oc1ccc(-n2cncn2)cc1`, -0.4%.
For `Cn1cnc(S(=O)(=O)Nc2ccc3[nH]ccc3c2)c1` the value was -0.5%; for `COc1ccc(COCC(O)CN2CCN(c3ccc(C(F)(F)F)cn3)CC2)cc1` (stereo not given), -10.5%.
Turning to `CC(=O)OCC(=O)[C@@]1(O)[C@H](C)CC2C3CCC4=CC(=O)C=CC4(C)C3=CCC21C` (stereo not given in full), the inhibition is 0.2%.
The figure for `O=[N+]([O-])c1cc(C(F)(F)F)ccc1OCCO` is 6.7%; for `c1ccc(C2=NCCN=C2c2ccccc2)cc1` it is -1.9%; for `O=c1c2c(nc3nc[nH]n13)CCC2` it is -20.2%.
For `O=C(NNC(=S)Nc1ccccc1Cl)c1ccc(OC(F)(F)F)cc1` the value was 19.8%.
The figure for `CSc1nnc(-c2ccc(C(F)(F)F)cn2)o1` is -0.1%; for `Cc1ccc([N+](=O)[O-])c(C(=O)NCC(=O)O)c1` it is -15.5%.
Regarding `COC(=O)c1ccc(S(=O)(=O)N2CCN(c3ccc([N+](=O)[O-])cn3)CC2)n1C`, the inhibition was -6.6%.
The figure for `COC(=O)C1=C(NNc2ccccc2)CSC1` is 8.6%; for `O=S(=O)(Cc1cccc(C(F)(F)F)c1)NCc1ccc2c(c1)OCO2` it is 9.5%; for `COC(=O)CCN1CCc2cc(N=Nc3ccc(C(F)(F)F)cc3)ccc21` it is 15.2%.
For `COC(=O)c1ccccc1NC(=O)c1ccc(Oc2cc(Cl)cc(Cl)c2)o1` the value was -7%; for `O=C(Nc1ccc(F)cc1OC(F)(F)F)N1CCC(O)CC1`, -18%; for `O=C(c1ccccc1I)c1c[nH]c2ccccc12`, 2.4%.
Regarding `O=C(CSc1nnc(-c2ccncc2)n1Cc1ccccc1)Nc1nnc(-c2ccco2)s1`, the inhibition is 2.3%.
For `OC(CNCCNc1nccc(C(F)(F)F)n1)COc1ccc(Cl)c(Cl)c1` (stereo not given) the value was -9.3%.
For `O=C(O)CC1(CC(=O)Nc2ccccc2-n2cccn2)CCCCC1` the value was 6.9%; for `CCOC(=O)CN1C(=O)/C(=C\c2ccc(C)o2)N=C1c1ccccc1`, 3.1%.
The figure for `CCOC(=O)Cn1sc2nc(C)cc(C)c2c1=O` is -8.2%; for `Cc1nnsc1C(=O)NN(C)c1ccc([N+](=O)[O-])cn1` it is 14.8%.
For the compound `O=C1C=C(NNc2ccccc2)CCC1`, the inhibition was -30.2%.
For `N/C(=N\OC(=O)CCn1cccc(C(F)(F)F)c1=O)c1ccc(OC(F)(F)F)cc1` the value was 3.1%.
The figure for `Cc1nc(-n2cccc2)sc1C(=O)N/N=C/c1ccccc1Cl` is 33.9%; for `O=c1[nH]c2cc(Cl)c(Cl)cc2n1-c1ccncc1` it is -14.5%; for `COC(=O)C1=C(NNc2ncc(Cl)cc2C(F)(F)F)CSC1` it is -2.3%.
For `Cc1ccc(C(=O)N2CCN(c3cccc4[nH]ccc34)CC2)cc1` the value was 2.5%; for `CCOC(=O)/C(C#N)=C/c1ccc(-c2nccs2)cc1C(C)(C)C`, -2.8%.
On to `Cc1c(C)c(C)c(CSC(=N)CC#N)c(C)c1C`, for which the inhibition was -7.6%.
As to `COc1cccc2cc(C(=O)O)oc12`, the inhibition is 19.9%.
For `CCSC(=O)NCc1ccccc1` the value was -12.7%.
The figure for `COc1ccc(OC(=O)/C=C/c2sc3ccccc3c2C)cc1` is 8.8%; for `Cc1nc2sc(-c3ccccc3)cc2c(=O)o1` it is -0.4%; for `Cc1cc(/C(N)=N/OC(=O)c2cccs2)c(-c2ccccc2)o1` it is -13%.
For `O=C1CCC(=O)N(c2ccccc2)N1` the value was 14.7%.
As to `CC(OC(=O)c1cccc(Cl)c1)c1ccc[n+](C)c1` (stereo not given), the inhibition was 1.5%.
For `O=C1CCCCC(=O)c2ccccc2N1` the value was 7.1%; for `CC(C)(C)c1cc(NC(=O)/C(C#N)=C/c2cccc(Cl)c2Cl)c(C(N)=O)s1`, -7.1%; for `Cc1cc(C(=O)NNC(=O)c2cc(C)n(C(C)(C)C)n2)no1`, 8.1%.
On to `COC(=O)/C=C/c1cn(C2OCC(CO)C2O)c(=O)[nH]c1=O` (stereo not given), for which the inhibition was -22%.
Consider `CCOC(=O)c1nnc2c(Br)c(C)nn2c1C`, for which the inhibition was 3.1%.
For `O=C(Nc1ccccc1C(F)(F)F)N1CCCC1c1cccnc1` (stereo not given) the value was -12.3%.
For `COC(=O)c1cc(C(N)=O)c(SC)s1` the value was 8.2%; for `CCCc1c(C(=O)O)cnn1-c1ccc(Cl)cc1`, -5.5%.
The figure for `N#C/C(=C\c1sccc1Oc1ccccc1)S(=O)(=O)c1ccc(C(F)(F)F)cn1` is -9.5%.
In the case of `COC(=O)c1ccccc1NC(=S)NNC(=O)c1ccc([N+](=O)[O-])cc1`, the inhibition was 7.8%.
The figure for `Cc1nn(S(=O)(=O)c2ccc(Cl)cc2)cc1-c1ccccc1` is 0.1%.
For `O=C(Nc1ccccc1N1CCOCC1)C1CCN(c2nccc(C(F)(F)F)n2)CC1` the value was 9.4%.
The figure for `c1ccc(-c2nsc(N3CCNCC3)n2)cc1` is 1.1%.
Turning to `CC(=O)c1cc([N+](=O)[O-])c(NC2CCCCC2)s1`, the inhibition was -27.9%.
The figure for `O=C(CSc1ccc(Cl)cc1)NCCSCc1ccco1` is 15.7%; for `Cc1cc(-c2noc(-c3cccs3)n2)no1` it is -20.2%; for `N#CCCSc1sc(=S)sc1SCCC#N` it is -2.5%.
Consider `O=S(=O)(c1ccc(Cl)s1)N1CCN(c2ccccc2)CC1`, for which the inhibition is -14.3%.
The figure for `Cc1nc(C(F)(F)F)ccc1NC(=O)/C=C\C(=O)O` is -4.6%; for `CCOC(=O)c1c(C)csc1NC(=O)CC(=O)C(F)(F)F` it is -3%.
For `S=C(NNC(=S)NC1CC2C=CC1C2)NC1CC2C=CC1C2` (stereo not given) the value was -4.1%.
The figure for `CSc1cccc(NC(=O)C(=O)NCCc2ccccn2)c1` is 17.5%.
In the case of `CC(=O)c1nnc2cc(C)nn2c1C`, the inhibition was 28.9%.
The figure for `COC(C)(OC)c1ccc(C#N)c(=S)[nH]1` is -2.3%.
